Most compounds without a hit are left out; they make up all but 4.7% or so of the library.
Efflux pump inh – inhibitors of Candida antifungal efflux pumps expressed in yeast | S. cerevisiae Candida pump triplex, Nile Red efflux | inhibition, % at 10 µM | actives 0.44% (n = 330,000) | AID 485275;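 active means plate passing quality check with inhibition over a set limit, or well fluorescence over plate mean plus 4 SD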;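 further: Nile Red retained in pooled yeast measured as flow cytometry median fluorescence; higher means more Nile Red kept so more efflux inhibition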
MLLE-PAM2 inh – blocks PAM2 peptide binding to the PABP1 MLLE domain; actives 0.36% (n = 360,000); GST-MLLE / FITC-PAM2 fluorescence polarization; P11940; AID 588489; inhibition, % at 20 µM; in the data active means inhibition above about 35%, passing the limit was not always enough
ALR H2O2 inh – human ALR oxidase inhibition via reduced H2O2; actives 3.8% (n = 290,000); inhibition, % (no concentration beside the values); purified ALR, DTT oxidation, H2O2 HRP-luminol luminescence;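 active means mean replicate inhibition above about 79%, with every replicate also reaching it, limit read from the data; inconclusive means only one of the two criteria met; inactive means mean below limit and not every replicate reaching it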
Target sequence (P55789 whole entry, looked up): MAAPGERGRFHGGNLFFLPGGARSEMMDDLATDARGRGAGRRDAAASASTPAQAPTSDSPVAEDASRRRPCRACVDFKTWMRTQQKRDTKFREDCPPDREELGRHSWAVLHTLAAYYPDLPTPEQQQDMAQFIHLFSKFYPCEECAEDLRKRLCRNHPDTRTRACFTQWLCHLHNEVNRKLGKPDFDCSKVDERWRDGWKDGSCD
UBC9 SUMO inh – blocks human SUMOylation mediated by UBC9 | inhibition, % at 35 µM | actives 0.36% (n = 290,000) | HTRF SUMOylation assay, SAE1/SAE2 + UBC9, in vitro | P63279; in the data active means inhibition above about 50%, passing the limit was not always enough; inconclusive means no clear call, values can overlap the other calls
Target sequence (P63279 whole entry, looked up): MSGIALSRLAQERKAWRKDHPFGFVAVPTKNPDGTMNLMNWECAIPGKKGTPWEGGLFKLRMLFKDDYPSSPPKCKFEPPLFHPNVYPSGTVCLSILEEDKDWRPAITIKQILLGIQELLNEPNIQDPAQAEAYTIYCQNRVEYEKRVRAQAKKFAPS
PABP FP inh – blocks human PABP binding to poly(A) RNA. fluorescence polarization. P11940. inhibition, % at 35 µM. actives 1% (n = 290,000). AID 2014;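 further: calls also rest on retests at 20 µM and on dose response follow-up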
eIF4H FP inh – inhibitors of RNA binding by human eIF4H; Q15056; eIF4H fluorescence polarization binding assay; inhibition, % at 35 µM; actives 0.94% (n = 290,000);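 further: calls also rest on retests at 20 µM and on dose response follow-up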
A number is an active result; - = inactive; ? = inconclusive; . = no result given; + = active, no number. Unless noted, how the calls were made is not given here.

SMILES	Efflux pump inh	MLLE-PAM2 inh	ALR H2O2 inh	UBC9 SUMO inh	PABP FP inh	eIF4H FP inh
O=C1NC(=O)C(=Cc2ccc(-c3ccc(S(=O)(=O)N4CCOCC4)cc3)o2)C(=O)N1	-	-	92	-	-	-
CN(C)c1ccc(C=C2C(=O)NC(=S)NC2=O)cc1	.	-	.	.	.	.
Cc1ccc(/C=C2/C(=O)NC(=O)N(Cc3ccc(F)cc3)C2=O)o1	-	.	.	-	-	-
c1ccc2c(c1)CNc1ccccc1O2	-	-	-	-	-	-
C=C(C=O)C[C@@H]1C[C@H](O)C2OC3C[C@]4(C)OC5/C=C\CC6OC7C(CC=CCC6OC5CCCC4OC3CC2O1)OC1CC2OC3CC(=O)OC3C[C@@H](C)C[C@@]2(C)OC1C[C@@H]7C (some centres undefined)	49.7	.	-	-	-	-
C=C1C(=O)OC2CC(C)C3C=CC(=O)C3(C)C(O)C12 (centres undefined)	.	-	.	.	.	.
COc1cc(N2CCOCC2)ccc1C=C1C(=O)NC(=O)NC1=O	-	-	-	-	4.4	69
COC(=O)C1=C(c2ccc(F)cc2OCc2ccccc2)C[C@@H]2CC[C@H]1N2C(=O)NC1Cc2ccccc2C1	-	-	-	.	.	.
COc1ccc(N2C(=O)/C(=C/c3ccc(C)o3)C(=O)NC2=S)cc1	.	-	.	-	-	-
O=C1NC(=S)N(c2ccc(F)cc2)C(=O)/C1=C/c1ccco1	-	.	92.6	65.6	-	-
Cc1ccc(N2C(=O)NC(=O)/C(=C/c3ccc(-c4ccc(C(=O)O)c(Cl)c4)o3)C2=O)cc1	-	-	97	-	-	?
NNc1n[nH]c(=S)n1N	-	-	-	-	-	-
OCCNc1c2c(nc3ccccc13)CCCC2	-	-	-	-	-	-
C[C@H](N)CN1CCc2ccc(Br)cc21	-	-	99	.	.	.
CN1C(=O)N(C)C(=O)C2(Cc3c(ccc4ccccc34)N(C)C2)C1=O	-	-	98.8	-	-	-
CN(C)c1ccc(/C=C2/C(=O)NC(=O)N(CCc3ccc(F)cc3)C2=O)cc1	-	-	-	-	-	?
Cc1ccc(/C=C2\C(=O)NC(=O)N(CCc3ccc(F)cc3)C2=O)o1	-	-	-	-	+	?
CCN1/C(=C/C=C/C2=[N+](CC)c3ccccc3C2(C)C)C(C)(C)c2ccccc21	.	-	.	.	.	.
CCCCCCC(=O)N/N=C/c1c(O)n(CCCC)c(=S)[nH]c1=O	-	-	-	-	-	-
O=P(Oc1ccc(-c2ccccc2)cc1)(N1CC1)N1CC1	.	-	.	.	.	.
Cc1cc(/C=C2\C(=O)NC(=O)N(c3ccc(F)cc3)C2=O)c(C)n1-c1ccc(C(=O)O)cc1	-	-	98	-	51	-
O=C(c1ccccc1)C(CN1CCCC1)c1ccccc1 (centres undefined)	-	-	97	-	-	-
Cc1cc(/C=C2/C(=O)NC(=O)N(c3ccccc3)C2=O)c(C)n1-c1ccc(F)cc1	-	-	-	.	.	.
O=C(c1ccc2c(c1)N(Cc1ccccc1)CCS2)N1CCC2(CC1)OCCO2	-	-	84.7	-	-	-
Cc1ccc(/C=C2\C(=O)NC(=O)N(CCc3ccc(F)cc3)C2=O)s1	-	-	96	-	-	-
SMILES	Efflux pump inh	MLLE-PAM2 inh	ALR H2O2 inh	UBC9 SUMO inh	PABP FP inh	eIF4H FP inh
COC(=O)C1=C(c2ccc(OCc3ccccc3)cc2)C[C@@H]2CC[C@H]1N2C(=O)NCc1cccc(OC)c1	-	-	-	.	.	.
c1ccc(Nc2ccc(Nc3ccccc3)cc2)cc1	-	-	98.4	.	.	.
COC(=O)C1=C(c2ccc(-c3ccccc3)c(F)c2)C[C@@H]2CC[C@H]1N2C(=O)N1CCOCC1	-	-	-	.	.	.
Cc1ccc2c(c1)CNc1ccccc1O2	-	-	88	-	-	-
Cc1ccc2c(c1)C1CN(C)CCC1N2C(=O)c1cn(-c2ccccc2)nc1-c1ccccc1 (centres undefined)	-	-	-	-	-	-
COc1ccc(C(=O)CC2(CC(=O)c3ccc(OC)cc3)C(=O)N(C)C(=O)N(C)C2=O)cc1	-	-	-	-	-	-
COc1cc(/C=C2\C(=O)NC(=O)N(c3ccccc3)C2=O)cc(OC)c1O	-	-	91	-	-	-
C/C(=N\Nc1ccccc1)c1c(O)[nH]c(=O)[nH]c1=O	-	-	-	-	-	-
CCCN1CCc2cccc3c2[C@H]1Cc1ccc(O)c(O)c1-3	-	-	98.8	.	.	.
COc1ccc(N2C(=O)CC(=O)NC2=O)cc1	-	-	-	-	48	?
CC(C)c1ccccc1OCC(=O)N1CCCN(C)CC1	-	-	-	-	-	-
CCCCCn1c(NC(=O)c2ccco2)c(C(=O)OCC)c2nc3ccccc3nc21	-	-	-	101	-	-
C[n+]1c2ccccc2nc2ccc(NCCO)cc21	1.8	-	-	-	76	-
O=C1NCN(c2ccccc2)C12CCN(C(c1nnnn1C1CCCC1)C1CC1)CC2 (centres undefined)	.	-	.	.	.	.
O=C(Cn1cc(C=C2C(=O)NC(=O)NC2=O)c2ccccc21)NCC1CCCO1 (centres undefined)	-	-	.	-	?	?
Cn1cc(/C=C2\C(=O)NC(=O)N(c3ccccc3)C2=O)c2ccccc21	-	-	-	-	?	?
C=C1C(=O)O[C@@H]2C[C@@H](C)[C@@H]3C4OC4C(=O)[C@@]3(C)[C@@H](O)[C@H]12 (some centres undefined)	-	-	97.6	-	-	-
C[N+](C)(C)CCc1ccc(O)cc1	-	-	-	-	55.4	?
Cc1ccc(N2C(=O)NC(=O)/C(=C\c3cc(C)n(-c4ccc(C(=O)O)cc4)c3C)C2=O)cc1	-	-	97	-	-	-
C=C1C2C[C@@]3([C@@H]1O)[C@@H](C[C@@H]2O)[C@@]12C4[C@@H]3C[C@@H]1[C@@](C)(CC[C@@H]2O)CN4CC	-	-	-	.	.	.
O=C1NC(=O)C(=Cc2ccc(-c3ccc(F)cc3O)o2)C(=O)N1	-	-	98	-	-	-
Cc1[nH]c2ccc(O)cc2c1CCN	-	-	96	.	.	.
CN1C(=O)c2ccccc2NC(=O)C1Cc1ccccc1 (centres undefined)	-	-	97.5	-	-	-
O=C1NC(=O)C(=Cc2ccc(N3CCOCC3)cc2)C(=O)N1	-	-	-	-	-	-
CC(C)c1ccc(N2C(=O)NC(=O)/C(=C/c3cnc(-c4ccccc4)nc3)C2=O)cc1	-	-	-	-	+	-
CCOC(=O)C1=Nc2ccccc2/C1=C\c1c(O)n(C)c(=O)n(C)c1=O	-	-	97.9	-	?	?
CN(C)C(=O)Oc1noc2cc(Cl)ccc12	-	-	-	-	-	-
O=C(O)C1Cc2ccccc2N2CCCC12 (centres undefined)	-	-	92	-	?	?
Clc1ccc(OCC#CCN2CCCCCC2)cc1	-	-	-	-	-	-
